Here are results for 4 compounds from PubChem BioAssay AID651656 (NMMLSC, 2012).

The viability is a per cent measure of how many cells are alive, often set against a control.

A number with no mark means an inactive call.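 How the source made its calls: active means viability at the highest tested concentration below 50%; inactive means the rest.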

The experiment is described as follows: cytotoxicity in ABCB6-expressing K562 cells, dose response, cytotoxicity control for ABCB6 inhibitor project, cell-based, CellTiter-Glo luminescence, PowderSet01 powders (AID 651656). The following applies: 18 h; series mostly up to 100 µM; viability: at the top concentration.
As to `CCOc1ccccc1NC(=O)c1nc(S(=O)(=O)Cc2cccc(C)c2)ncc1Cl`, the “viability” value is 65.6%. The value for `CC(=O)Nc1ccc(NC(=O)c2nc(S(=O)(=O)Cc3ccccc3)ncc2Cl)cc1` was 83.2%. The value for `CC(=O)Nc1ccc(NC(=O)c2nc(S(=O)(=O)Cc3cccc(C)c3)ncc2Cl)cc1` was 63.3%; that for `CCc1ccc(NC(=O)c2nc(S(=O)(=O)Cc3ccccc3)ncc2Cl)cc1` was 72.5%.
